Measured values reported in PubChem BioAssay AID1159580 (chemical genetic matrix, 2015).
The whole screen tested about 5,500 compounds, of which about 2,000 (36%) were called active. Not shown: some 18% with an inconclusive outcome. Rule as the data show it: active = normalized growth mostly below about 0.91 (no sharp cut-off); inconclusive = no clear call, values can overlap the other calls; inactive = mostly above about 0.92. The list shows a part of the results.

Assay: chemical genetic growth profiling, strain panel (AID 1159580);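 also: tested at 20 µM; growth read once vehicle control cultures reached saturation at 30 °C; 1 = growth at the plate median or of vehicle wells; lower values mean less growth of the strain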
Conditions: growth OD

Measured: normalized growth

O=C(O)CCC1NCC2CC1CN1CCCCC21 (configuration not stated)
inactive: S. cerevisiae deletion strains, locus YJR075W, strain HOC1, active compounds read low 1.01 | S. cerevisiae deletion strains, locus YKL009W, strain mrt4, active compounds read low 1.02 | S. cerevisiae deletion strains, locus YKL068W, active compounds read low 1 | S. cerevisiae deletion strains, locus YKL085W, strain MDH1 (second series), active compounds read low 1.02 | S. cerevisiae deletion strains, locus YKL085W, strain MDH1, active compounds read low 1.02 | S. cerevisiae deletion strains, locus YKL160W, strain elf1, active compounds read low 0.974 | S. cerevisiae deletion strains, locus YKL190W, strain CNB1, active compounds read low 1 | S. cerevisiae deletion strains, locus YKR001C, strain vps1, active compounds read low 0.995 | S. cerevisiae deletion strains, locus YKR026C, strain gcn3, active compounds read low 0.982 | S. cerevisiae deletion strains, locus YKR091W, strain srl3, active compounds read low 0.97 | S. cerevisiae deletion strains, locus YLL001W, strain dnm1, active compounds read low 0.954 | S. cerevisiae deletion strains, locus YLL026W, active compounds read low 0.98 | S. cerevisiae deletion strains, locus YLL041C, strain sdh2, active compounds read low 0.987 | S. cerevisiae deletion strains, locus YLR027C, strain aat2, active compounds read low 0.992 | S. cerevisiae deletion strains, locus YLR039C, strain RIC1, active compounds read low 0.998 | S. cerevisiae deletion strains, locus YLR058C, strain SHM2, active compounds read low 1.01 | S. cerevisiae deletion strains, locus YLR102C, strain apc9, active compounds read low 0.99 | S. cerevisiae deletion strains, locus YLR113W, strain HOG1, active compounds read low 0.983 | S. cerevisiae deletion strains, locus YLR221C, strain rsa3, active compounds read low 0.968 | S. cerevisiae deletion strains, locus YLR258W, strain gsy2, active compounds read low 0.992 | S. cerevisiae deletion strains, locus YLR262C, strain YPT6 (second series), active compounds read low 0.958 | S. cerevisiae deletion strains, locus YLR262C, strain YPT6, active compounds read low 0.97 | S. cerevisiae deletion strains, locus YLR268W, strain sec22, active compounds read low 0.988 | S. cerevisiae deletion strains, locus YLR320W, strain mms22, active compounds read low 0.962 | S. cerevisiae deletion strains, locus YLR330W, strain CHS5, active compounds read low 1.01 | S. cerevisiae deletion strains, locus YLR342W, strain FKS1 (second series), active compounds read low 1.05 | S. cerevisiae deletion strains, locus YLR342W, strain FKS1, active compounds read low 0.981 | S. cerevisiae deletion strains, locus YLR357W, strain rsc2, active compounds read low 0.971 | S. cerevisiae deletion strains, locus YLR370C, strain arc18, active compounds read low 0.978 | S. cerevisiae deletion strains, locus YLR371W, strain rom2, active compounds read low 0.998 | S. cerevisiae deletion strains, locus YLR384C, strain iki3, active compounds read low 0.969 | S. cerevisiae deletion strains, locus YLR418C, strain cdc73, active compounds read low 0.923 | S. cerevisiae deletion strains, locus YML016C, strain PPZ1, active compounds read low 1 | S. cerevisiae deletion strains, locus YML032C, strain rad52, active compounds read low 1 | S. cerevisiae deletion strains, locus YML120C, strain ndi1, active compounds read low 0.956 | S. cerevisiae deletion strains, locus YML124C, strain tub3, active compounds read low 0.997 | S. cerevisiae deletion strains, locus YMR058W, strain fet3, active compounds read low 0.969 | S. cerevisiae deletion strains, locus YMR078C, strain ctf18, active compounds read low 1 | S. cerevisiae deletion strains, locus YMR125W, strain sto1, active compounds read low 0.962 | S. cerevisiae deletion strains, locus YMR129W, active compounds read low 0.989 | S. cerevisiae deletion strains, locus YMR205C, strain PFK2, active compounds read low 0.964 | S. cerevisiae deletion strains, locus YMR223W, strain ubp8, active compounds read low 1.02 | S. cerevisiae deletion strains, locus YMR231W, strain pep5, active compounds read low 0.985 | S. cerevisiae deletion strains, locus YMR263W, strain SAP30, active compounds read low 0.998 | S. cerevisiae deletion strains, locus YMR307W, strain GAS1, active compounds read low 1.07 | S. cerevisiae deletion strains, locus YNL067W, strain RPL9B, active compounds read low 0.999 | S. cerevisiae deletion strains, locus YNL071W, strain lat1, active compounds read low 0.991 | S. cerevisiae deletion strains, locus YNL128W, strain TEP1, active compounds read low 1.02 | S. cerevisiae deletion strains, locus YNL153C, strain GIM3, active compounds read low 0.989 | S. cerevisiae deletion strains, locus YNL183C, strain NPR1, active compounds read low 0.938 | S. cerevisiae deletion strains, locus YNL209W, strain ssb2, active compounds read low 0.984 | S. cerevisiae deletion strains, locus YNL233W, strain BNI4, active compounds read low 1.01 | S. cerevisiae deletion strains, locus YNL248C, strain rpa49, active compounds read low 0.998 | S. cerevisiae deletion strains, locus YNL250W, strain rad50, active compounds read low 1.01 | S. cerevisiae deletion strains, locus YNL271C, strain bni1, active compounds read low 1 | S. cerevisiae deletion strains, locus YNL298W, strain CLA4, active compounds read low 0.997 | S. cerevisiae deletion strains, locus YNL307C, strain MCK1, active compounds read low 1 | S. cerevisiae deletion strains, locus YNL322C, strain KRE1 (second series), active compounds read low 0.97 | S. cerevisiae deletion strains, locus YNL322C, strain KRE1, active compounds read low 1.01 | S. cerevisiae deletion strains, locus YNR049C, strain mso1, active compounds read low 0.971 | S. cerevisiae deletion strains, locus YNR052C, strain pop2, active compounds read low 1 | S. cerevisiae deletion strains, locus YOL006C, strain TOP1, active compounds read low 1.04 | S. cerevisiae deletion strains, locus YOL012C, strain htz1 0.732 | S. cerevisiae deletion strains, locus YOL147C, strain pex11, active compounds read low 1 | S. cerevisiae deletion strains, locus YOR001W, strain rrp6, active compounds read low 1.01 | S. cerevisiae deletion strains, locus YOR061W, strain CKA2, active compounds read low 1 | S. cerevisiae deletion strains, locus YOR069W, strain VPS5, active compounds read low 1 | S. cerevisiae deletion strains, locus YOR070C, strain gyp1, active compounds read low 0.973 | S. cerevisiae deletion strains, locus YOR080W, strain dia2, active compounds read low 0.964 | S. cerevisiae deletion strains, locus YOR083W, strain WHI5, active compounds read low 0.965 | S. cerevisiae deletion strains, locus YOR106W, strain vam3, active compounds read low 0.968 | S. cerevisiae deletion strains, locus YOR136W, strain idh2, active compounds read low 0.998 | S. cerevisiae deletion strains, locus YOR144C, strain elg1, active compounds read low 0.988 | S. cerevisiae deletion strains, locus YOR184W, strain ser1, active compounds read low 1.04 | S. cerevisiae deletion strains, locus YOR231W, strain MKK1, active compounds read low 1.04 | S. cerevisiae deletion strains, locus YOR265W, strain rbl2, active compounds read low 0.977 | S. cerevisiae deletion strains, locus YOR270C, strain vph1, active compounds read low 0.951 | S. cerevisiae deletion strains, locus YOR290C, strain snf2, active compounds read low 0.916 | S. cerevisiae deletion strains, locus YOR316C, strain cot1, active compounds read low 0.992 | S. cerevisiae deletion strains, locus YPL051W, strain arl3, active compounds read low 0.982 | S. cerevisiae deletion strains, locus YPL055C, strain LGE1, active compounds read low 0.99 | S. cerevisiae deletion strains, locus YPL078C, strain atp4, active compounds read low 0.983 | S. cerevisiae deletion strains, locus YPL106C, strain sse1, active compounds read low 0.946 | S. cerevisiae deletion strains, locus YPL240C, strain hsp82, active compounds read low 0.974 | S. cerevisiae deletion strains, locus YPL241C, strain CIN2, active compounds read low 0.995 | S. cerevisiae deletion strains, locus YPL256C, strain CLN2, active compounds read low 1.02 | S. cerevisiae deletion strains, locus YPR119W, strain clb2, active compounds read low 0.991 | S. cerevisiae deletion strains, locus YPR141C, strain kar3, active compounds read low 0.987 | S. cerevisiae deletion strains, locus YPR163C, strain tif3, active compounds read low 0.983 | S. cerevisiae deletion strains, locus YPR167C, strain met16, active compounds read low 0.981 | S. cerevisiae deletion strains, strain wtn01, active compounds read low 0.999 | S. cerevisiae strains, strain wild type, active compounds read low 1.01
